# Measurements taken from PubChem BioAssay (EPA / NIEHS).
# Results filed as inconclusive are left out. Active and inactive are the calls of the source. Rule for the calls, unless noted: active = hit-call score of the fitted dose curve at least 0.9, where 1 is the maximum; inactive = score below 0.9.
# Key:
# [1] = BSK_SAg_PBMCCytotoxicity: PBMC Cytotoxicity Assessment in the BioMAP Diversity Plus: SAg Assay (AID 2283093); settings: primary human HUVEC with PBMC;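 note: PBMC viability measured as Alamar Blue reduction fluorescence at 546/580 nm; fitted both ways against DMSO so a hit may be loss or gain of signal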;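 for AC50: PBMC superantigen activated with SEB plus TSST-1 one hour after compound addition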
# Summary of the method: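 Alamar Blue reduction (6 h, 546/580 nm) reports PBMC cytotoxicity after 90 h superantigen activation (SEB, TSST-1; 20 ng/mL final each) with 1 h compound pre-treatment. Gain or loss of signal fitted versus DMSO.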
# [2] = read-out: Interleukin-8 (IL8), CXCL8 (gene 3576); assay: BSK_SAg_IL8: BioMAP Diversity Plus: SAg Assay for Interleukin-8 (IL8) Biomarker Activity (AID 2283094); settings: primary human HUVEC with PBMC; actives raise or lower the signal
# Summary of the method: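 Chemicals were dosed onto a human endothelial–PBMC co-culture, and IL-8 was quantified by ELISA after 24 h. Both increases and decreases were fitted relative to DMSO.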
# [3] = BSK_SAg_Proliferation: Cell Proliferation Assessment in the BioMAP Diversity Plus: SAg Assay (AID 2283095); settings: primary human HUVEC with PBMC;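 note: relative cell number as total protein by SRB absorbance in sub-confluent culture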
# Summary of the method: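 Absorbance of sulforhodamine B at 560 nm reports total protein in a human vascular endothelial/PBMC co-culture after 96 h chemical exposure. Gain or loss of signal is fitted in both directions against DMSO.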
# [4] = BSK_SAg_SRB: Viability Assessment in the BioMAP Diversity Plus: SAg Assay (AID 2283096); settings: primary human HUVEC with PBMC;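 note: cells read one day after compound addition; hits may be either gain or loss of signal compared with DMSO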
# Summary of the method: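 This overt-cytotoxicity endpoint quantifies protein in human endothelial/PBMC co-cultures at 24 h using SRB absorbance (560 nm) after trichloroacetic acid fixation. Values reflect signal change from the DMSO negative control, fitted bidirectionally.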
# [5] = target: human AKT serine/threonine Kinase 1 (AKT1), AKT1 (gene 207) (UniProt P31749); assay: NVS_ENZ_hAKT1: NovaScreen (NVS) Enzymatic Assay for human AKT serine/threonine Kinase 1 (AKT1) (AID 2283138; active = hit-call score of the fitted dose curve at least 0.9, where 1 is the maximum)
# Summary of the method: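 Compounds were first tested in duplicate at 25 uM, and those passing a threshold such as 30% inhibition were run in concentration-response to a maximum of 50 uM. Enzyme activity was measured after 1 h by fluorescence following substrate/product mobility-shift separation.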
# [6] = target: Cytochrome P450 3A4 (Homo sapiens) (UniProt P08684); assay: NVS_ADME_hCYP3A4: NovaScreen (NVS) CYP450-related Enzyme Activity (ADME) Assay for human CYP3A4 (AID 2283110; active = hit-call score of the fitted dose curve at least 0.9, where 1 is the maximum)
# Summary of the method: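 Activity is derived from decreased fluorescence intensity relative to acetonitrile, measured 0.33 hour after dosing insect-cell-expressed CYP3A4 in a cell-free format. Screening used 10 uM in duplicate before concentration-response follow-up.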
# [7] = target: human Caspase 5 (CASP5), CASP5 (gene 838) (UniProt P51878); assay: NVS_ENZ_hCASP5: NovaScreen (NVS) Enzymatic Assay for human Caspase 5 (CASP5) (AID 2283137; active = hit-call score of the fitted dose curve at least 0.9, where 1 is the maximum)
# Summary of the method: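 Chemicals were first tested in duplicate at 25 uM against recombinant caspase 5 from E. coli. Activity was read by fluorescence intensity 2 hours after dosing. Those passing a preset inhibition threshold were retested in singleton concentration-response up to 50 uM.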
# [8] = target: human Caspase 4 (CASP4), CASP4 (gene 837) (UniProt P49662); assay: NVS_ENZ_hCASP4: NovaScreen (NVS) Enzymatic Assay for human Caspase 4 (CASP4) (AID 2283143; active = hit-call score of the fitted dose curve at least 0.9, where 1 is the maximum)
# Summary of the method: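 Compounds were first tested in duplicate at 25 uM, and hits were titrated singly to a 50 uM maximum. Recombinant protease from E. coli was read by fluorescence 2 h post-dose, and activity loss was fitted against the DMSO baseline.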
# [9] = target: human Beta-secretase (BACE), BACE1 (gene 23621) (UniProt P56817); assay: NVS_ENZ_hBACE: NovaScreen (NVS) Enzymatic Assay for human Beta-secretase (BACE) (AID 2283140; active = hit-call score of the fitted dose curve at least 0.9, where 1 is the maximum;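 note: hits are inhibitors that reduce fluorescent substrate signal versus DMSO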)
# Summary of the method: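 Fluorescence intensity read-out of protease activity defines this endpoint; signal loss relative to DMSO baseline marks inhibition. Recombinant enzyme from SF9 cells, cell-free format, 1 h exposure. Single-concentration duplicate screen (25 uM) precedes concentration-series follow-up.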
# [10] = target: Cytochrome P450 2C19 (Homo sapiens) (UniProt P33261); assay: NVS_ADME_hCYP2C19: NovaScreen (NVS) CYP450-related Enzyme Activity (ADME) Assay for human CYP2C19 (AID 2283113; active = hit-call score of the fitted dose curve at least 0.9, where 1 is the maximum;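 for AC50: potency for inhibition seen as loss of fluorescent signal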)
# Summary of the method: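 Fluorescence intensity was measured 1 hour after chemicals were added to insect-cell-derived recombinant CYP2C19 with fluorogenic substrate. Decreased signal versus acetonitrile control was taken as reduced enzyme activity; initial testing used 10 uM in duplicate.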
# [11] = target: human Colony Stimulating Factor 1 Receptor (CSF1R), CSF1R (gene 1436) (UniProt P07333); assay: NVS_ENZ_hCSF1R: NovaScreen (NVS) Enzymatic Assay for human Colony Stimulating Factor 1 Receptor (CSF1R) (AID 2283150; active = hit-call score of the fitted dose curve at least 0.9, where 1 is the maximum)
# Summary of the method: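 Compounds screened in duplicate at 25 uM, then concentration-response (top 50 uM) for those passing threshold such as 30% inhibition; recombinant CSF1R activity measured 1 h post-dosing via fluorescent substrate/product mobility-shift separation, loss of signal versus DMSO.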
# [12] = target: human CYP2D6, CYP2D6 (gene 1565) (UniProt P10635); assay: NVS_ADME_hCYP2D6: NovaScreen (NVS) CYP450-related Enzyme Activity (ADME) Assay for human CYP2D6 (AID 2283107; active = hit-call score of the fitted dose curve at least 0.9, where 1 is the maximum)
# Summary of the method: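 Insect-cell recombinant enzyme + fluorogenic substrate, cell-free; 1 h incubation; fluorescence intensity readout. Acetonitrile = neg. ctrl/baseline. Single-point 10 uM, duplicate; follow-up concentration series.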
# [13] = target: human Acid Phosphatase 1 (ACP1), ACP1 (gene 52) (UniProt P24666); assay: NVS_ENZ_hACP1: NovaScreen (NVS) Enzymatic Assay for human Acid Phosphatase 1 (ACP1) (AID 2283136; active = hit-call score of the fitted dose curve at least 0.9, where 1 is the maximum)
# Summary of the method: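 Cell-free fluorescence read-out of phosphatase activity, substrate and product separated by mobility shift, taken 1.5 h after compound addition; protein produced in Sf9. Single 25 uM duplicate screen, followed by concentration series for actives, scored as signal loss relative to DMSO.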
# [14] = target: human Caspase 8 (CASP8), CASP8 (gene 841) (UniProt Q14790); assay: NVS_ENZ_hCASP8: NovaScreen (NVS) Enzymatic Assay for human Caspase 8 (CASP8) (AID 2283146; active = hit-call score of the fitted dose curve at least 0.9, where 1 is the maximum)
# Summary of the method: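 The primary screen tested compounds in duplicate at a single 25 uM concentration, with actives followed up in concentration series. Activity of recombinant (E. coli) protease was measured by fluorescence 1 h post-dose, as signal loss against DMSO.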
# [15] = target: human AKT serine/threonine Kinase 2 (AKT2), AKT2 (gene 208) (UniProt P31751); assay: NVS_ENZ_hAKT2: NovaScreen (NVS) Enzymatic Assay for human AKT serine/threonine Kinase 2 (AKT2) (AID 2283141; active = hit-call score of the fitted dose curve at least 0.9, where 1 is the maximum)
# Summary of the method: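 Cell-free fluorescence/electrophoretic mobility shift readout of recombinant human AKT2 activity, 1 h after chemical dosing. Duplicate primary screen at 25 uM, then singleton concentration-response up to 50 uM; loss of signal versus DMSO baseline.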
# Sequence of Cytochrome P450 3A4 (Homo sapiens) (P08684 whole entry, looked up): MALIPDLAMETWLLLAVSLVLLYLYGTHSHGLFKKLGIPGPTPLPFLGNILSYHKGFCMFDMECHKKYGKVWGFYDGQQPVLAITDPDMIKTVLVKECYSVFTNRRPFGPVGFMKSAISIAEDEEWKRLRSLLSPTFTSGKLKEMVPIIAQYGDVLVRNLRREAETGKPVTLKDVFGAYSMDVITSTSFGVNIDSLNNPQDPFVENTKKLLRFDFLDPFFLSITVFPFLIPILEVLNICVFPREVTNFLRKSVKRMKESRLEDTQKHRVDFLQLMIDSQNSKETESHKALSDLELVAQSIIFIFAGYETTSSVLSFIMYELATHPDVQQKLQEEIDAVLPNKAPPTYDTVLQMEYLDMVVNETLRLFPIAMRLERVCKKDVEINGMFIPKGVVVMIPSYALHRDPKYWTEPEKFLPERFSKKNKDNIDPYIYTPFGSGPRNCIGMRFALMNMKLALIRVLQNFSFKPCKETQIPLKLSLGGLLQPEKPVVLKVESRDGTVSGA
# Sequence of human AKT serine/threonine Kinase 1 (AKT1), AKT1 (gene 207) (P31749 whole entry, looked up): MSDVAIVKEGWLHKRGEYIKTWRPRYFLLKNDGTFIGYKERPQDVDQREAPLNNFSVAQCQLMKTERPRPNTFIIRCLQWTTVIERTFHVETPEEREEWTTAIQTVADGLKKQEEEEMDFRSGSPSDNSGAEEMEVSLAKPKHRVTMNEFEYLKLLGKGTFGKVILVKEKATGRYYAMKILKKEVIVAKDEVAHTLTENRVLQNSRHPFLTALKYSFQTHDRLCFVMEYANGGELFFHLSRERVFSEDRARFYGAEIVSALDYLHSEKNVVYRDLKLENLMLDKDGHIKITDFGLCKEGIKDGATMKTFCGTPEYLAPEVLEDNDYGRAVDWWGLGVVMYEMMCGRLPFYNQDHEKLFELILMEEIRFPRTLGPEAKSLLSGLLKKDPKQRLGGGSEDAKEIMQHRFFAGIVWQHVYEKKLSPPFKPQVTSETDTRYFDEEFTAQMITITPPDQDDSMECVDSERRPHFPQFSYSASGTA
# Sequence of human Caspase 4 (CASP4), CASP4 (gene 837) (P49662 whole entry, looked up): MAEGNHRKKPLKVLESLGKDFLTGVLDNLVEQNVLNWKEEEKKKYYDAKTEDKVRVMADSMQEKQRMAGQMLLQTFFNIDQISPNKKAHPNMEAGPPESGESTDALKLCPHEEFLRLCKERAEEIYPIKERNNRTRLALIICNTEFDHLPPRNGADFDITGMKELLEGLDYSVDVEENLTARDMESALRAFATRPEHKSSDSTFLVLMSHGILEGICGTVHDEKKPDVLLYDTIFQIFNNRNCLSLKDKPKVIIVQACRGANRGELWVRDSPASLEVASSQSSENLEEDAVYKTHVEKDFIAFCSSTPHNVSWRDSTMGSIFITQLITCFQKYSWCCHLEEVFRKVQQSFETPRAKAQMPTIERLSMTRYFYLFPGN
# Sequence of human Caspase 5 (CASP5), CASP5 (gene 838) (P51878 whole entry, looked up): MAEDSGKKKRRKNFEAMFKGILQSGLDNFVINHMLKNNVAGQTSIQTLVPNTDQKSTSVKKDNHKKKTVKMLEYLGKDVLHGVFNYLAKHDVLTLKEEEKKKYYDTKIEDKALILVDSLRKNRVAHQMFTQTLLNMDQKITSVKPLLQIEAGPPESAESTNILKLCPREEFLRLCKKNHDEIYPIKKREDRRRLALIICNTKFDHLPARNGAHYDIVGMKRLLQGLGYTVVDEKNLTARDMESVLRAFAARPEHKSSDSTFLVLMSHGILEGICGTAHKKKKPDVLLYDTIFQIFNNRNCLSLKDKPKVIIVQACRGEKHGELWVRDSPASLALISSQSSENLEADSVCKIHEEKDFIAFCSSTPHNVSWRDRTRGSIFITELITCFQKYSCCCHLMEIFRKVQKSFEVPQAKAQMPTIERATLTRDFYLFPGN
# Sequence of human Acid Phosphatase 1 (ACP1), ACP1 (gene 52) (P24666 whole entry, looked up): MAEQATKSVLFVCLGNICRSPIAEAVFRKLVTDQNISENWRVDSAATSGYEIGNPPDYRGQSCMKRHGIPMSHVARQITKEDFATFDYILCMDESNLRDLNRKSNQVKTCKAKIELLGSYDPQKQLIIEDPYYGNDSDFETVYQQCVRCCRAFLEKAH
# Sequence of human AKT serine/threonine Kinase 2 (AKT2), AKT2 (gene 208) (P31751 whole entry, looked up): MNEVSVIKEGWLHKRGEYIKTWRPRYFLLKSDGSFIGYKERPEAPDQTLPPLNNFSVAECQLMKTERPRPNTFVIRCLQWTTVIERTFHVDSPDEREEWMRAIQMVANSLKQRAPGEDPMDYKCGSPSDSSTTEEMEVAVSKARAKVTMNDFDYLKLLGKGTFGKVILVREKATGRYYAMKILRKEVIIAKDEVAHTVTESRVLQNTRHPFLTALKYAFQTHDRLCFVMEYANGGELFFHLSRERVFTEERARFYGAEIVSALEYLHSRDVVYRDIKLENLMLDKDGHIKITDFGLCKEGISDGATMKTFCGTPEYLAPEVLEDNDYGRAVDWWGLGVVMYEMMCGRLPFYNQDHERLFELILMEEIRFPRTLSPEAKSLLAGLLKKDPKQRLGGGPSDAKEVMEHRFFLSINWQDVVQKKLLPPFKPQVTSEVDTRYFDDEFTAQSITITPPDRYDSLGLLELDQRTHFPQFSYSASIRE
# Sequence of human CYP2D6, CYP2D6 (gene 1565) (P10635 whole entry, looked up): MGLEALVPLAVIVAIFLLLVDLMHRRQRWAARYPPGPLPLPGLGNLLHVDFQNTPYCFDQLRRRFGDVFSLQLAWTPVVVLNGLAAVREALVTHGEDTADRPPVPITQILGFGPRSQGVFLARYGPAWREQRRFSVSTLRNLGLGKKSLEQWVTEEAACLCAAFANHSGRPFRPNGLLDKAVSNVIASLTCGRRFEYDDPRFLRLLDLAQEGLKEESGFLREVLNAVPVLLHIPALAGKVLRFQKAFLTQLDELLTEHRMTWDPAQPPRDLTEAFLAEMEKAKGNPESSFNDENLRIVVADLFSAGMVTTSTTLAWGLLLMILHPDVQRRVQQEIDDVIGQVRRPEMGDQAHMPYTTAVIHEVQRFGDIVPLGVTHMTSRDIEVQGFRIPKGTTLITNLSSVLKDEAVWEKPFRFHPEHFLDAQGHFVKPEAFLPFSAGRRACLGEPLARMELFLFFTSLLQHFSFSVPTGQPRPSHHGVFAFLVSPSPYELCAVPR
# Sequence of human Caspase 8 (CASP8), CASP8 (gene 841) (Q14790 whole entry, looked up): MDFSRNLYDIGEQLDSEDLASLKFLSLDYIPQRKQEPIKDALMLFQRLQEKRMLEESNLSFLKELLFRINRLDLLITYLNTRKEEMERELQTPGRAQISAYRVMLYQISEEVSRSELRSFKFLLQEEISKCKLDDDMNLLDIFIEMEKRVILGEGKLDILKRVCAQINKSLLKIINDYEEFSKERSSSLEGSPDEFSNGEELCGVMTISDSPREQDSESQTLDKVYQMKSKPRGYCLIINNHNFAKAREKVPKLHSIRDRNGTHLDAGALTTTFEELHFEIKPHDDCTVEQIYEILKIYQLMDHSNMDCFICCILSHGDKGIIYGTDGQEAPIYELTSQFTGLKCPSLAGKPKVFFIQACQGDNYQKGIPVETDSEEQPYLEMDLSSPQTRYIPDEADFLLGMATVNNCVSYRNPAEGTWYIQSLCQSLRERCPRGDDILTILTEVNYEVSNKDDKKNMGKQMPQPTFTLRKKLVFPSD
# Sequence of human Colony Stimulating Factor 1 Receptor (CSF1R), CSF1R (gene 1436) (P07333 whole entry, looked up): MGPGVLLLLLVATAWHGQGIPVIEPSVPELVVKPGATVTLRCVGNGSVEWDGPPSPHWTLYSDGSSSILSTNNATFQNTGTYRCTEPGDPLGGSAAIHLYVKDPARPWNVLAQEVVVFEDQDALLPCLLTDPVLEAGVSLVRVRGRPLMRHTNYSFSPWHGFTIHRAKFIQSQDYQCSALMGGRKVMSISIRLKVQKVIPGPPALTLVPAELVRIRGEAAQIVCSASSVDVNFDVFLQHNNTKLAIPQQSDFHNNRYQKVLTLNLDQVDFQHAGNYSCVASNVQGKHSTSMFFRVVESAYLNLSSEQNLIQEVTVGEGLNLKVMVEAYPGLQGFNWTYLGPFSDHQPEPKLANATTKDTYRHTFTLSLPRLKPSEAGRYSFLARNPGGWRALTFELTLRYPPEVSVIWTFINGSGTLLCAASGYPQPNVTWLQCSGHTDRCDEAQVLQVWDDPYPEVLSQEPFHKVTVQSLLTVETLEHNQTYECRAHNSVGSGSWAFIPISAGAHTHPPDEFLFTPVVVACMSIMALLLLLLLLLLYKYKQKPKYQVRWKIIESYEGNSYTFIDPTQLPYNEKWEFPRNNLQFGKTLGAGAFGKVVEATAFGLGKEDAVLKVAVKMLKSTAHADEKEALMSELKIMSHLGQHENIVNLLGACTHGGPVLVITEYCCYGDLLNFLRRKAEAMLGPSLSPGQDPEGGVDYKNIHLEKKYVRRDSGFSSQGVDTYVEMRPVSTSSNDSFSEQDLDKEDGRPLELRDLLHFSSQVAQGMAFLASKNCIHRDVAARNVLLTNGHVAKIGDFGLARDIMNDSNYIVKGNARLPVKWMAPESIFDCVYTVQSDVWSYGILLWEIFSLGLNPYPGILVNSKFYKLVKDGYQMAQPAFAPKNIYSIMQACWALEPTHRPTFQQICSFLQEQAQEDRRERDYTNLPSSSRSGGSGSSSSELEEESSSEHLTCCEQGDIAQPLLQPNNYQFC
# Sequence of human Beta-secretase (BACE), BACE1 (gene 23621) (P56817 whole entry, looked up): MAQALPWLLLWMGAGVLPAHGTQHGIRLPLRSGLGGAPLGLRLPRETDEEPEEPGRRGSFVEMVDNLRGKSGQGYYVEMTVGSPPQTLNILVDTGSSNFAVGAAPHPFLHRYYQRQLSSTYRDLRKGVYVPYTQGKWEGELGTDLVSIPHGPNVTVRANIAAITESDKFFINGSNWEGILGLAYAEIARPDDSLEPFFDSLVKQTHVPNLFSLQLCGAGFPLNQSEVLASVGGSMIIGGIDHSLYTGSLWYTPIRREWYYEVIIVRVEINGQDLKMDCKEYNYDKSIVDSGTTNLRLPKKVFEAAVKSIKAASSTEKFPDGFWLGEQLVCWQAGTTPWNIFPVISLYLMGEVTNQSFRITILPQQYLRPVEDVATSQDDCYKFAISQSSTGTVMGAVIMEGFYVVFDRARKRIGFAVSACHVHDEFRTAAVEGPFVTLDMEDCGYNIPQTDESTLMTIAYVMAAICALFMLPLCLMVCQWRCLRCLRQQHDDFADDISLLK
structure (smiles),measurement,setting,value
O=C(O)c1cccc(Oc2ccccc2)c1,outcome,[1],inactive
same,outcome,[2],inactive
same,outcome,[3],inactive
same,outcome,[4],inactive
same,outcome,[5],inactive
CC(O)CN(CCN(CC(C)O)CC(C)O)CC(C)O (configuration not stated),outcome,[1],inactive
same,outcome,[3],inactive
same,outcome,[4],inactive
CCc1cc(SCc2sc(-c3ccc(C(F)(F)F)cc3)nc2CN2CCN(c3ccc(OC)cc3)CC2)ccc1OCC(=O)O,AC50,[1],21.5 µM (active)
same,AC50,[2],20 µM (active)
same,AC50,[3],9.97 µM (active)
same,AC50,[4],14.2 µM (active)
same,outcome,[6],inactive
same,AC50,[7],2.35 µM (active)
same,outcome,[8],inactive
Cc1ccc(S(=O)(=O)O)cc1C,outcome,[1],inactive
same,outcome,[3],inactive
same,outcome,[4],inactive
CNCc1ccc(NC(=O)c2c[nH]c3c2C(=O)CCC3)cc1,outcome,[1],inactive
same,outcome,[2],inactive
same,outcome,[3],inactive
same,outcome,[4],inactive
same,outcome,[9],inactive
On1ccccc1=S,AC50,[1],18.2 µM (active)
same,outcome,[2],inactive
same,AC50,[3],6.94 µM (active)
same,outcome,[4],inactive
same,AC50,[10],5.15 µM (active)
O=C(O)c1cccc(N(Cc2cccnc2)c2ccc(OC(F)F)c(OC(F)F)c2)c1,outcome,[1],inactive
same,AC50,[2],2.31 µM (active)
same,AC50,[3],7.83 µM (active)
same,outcome,[4],inactive
same,AC50,[6],6.01 µM (active)
same,AC50,[10],4.98 µM (active)
O=c1n(CC2CO2)c(=O)n(CC2CO2)c(=O)n1CC1CO1 (configuration not stated),outcome,[1],inactive
same,AC50,[3],10.6 µM (active)
same,AC50,[4],17.5 µM (active)
C[C@](N)(Cc1ccc(O)c(O)c1)C(=O)O,AC50,[1],10.8 µM (active)
same,outcome,[2],inactive
same,AC50,[3],23.9 µM (active)
same,outcome,[4],inactive
same,outcome,[11],inactive
CC(C)c1cccc(C(C)C)c1N1C(=O)c2ccc(O)cc2C1=O,outcome,[1],inactive
same,outcome,[2],inactive
same,AC50,[3],20 µM (active)
same,AC50,[4],19.3 µM (active)
same,outcome,[12],inactive
same,AC50,[6],13.6 µM (active)
same,AC50,[10],5.11 µM (active)
same,outcome,[13],inactive
same,outcome,[5],inactive
same,outcome,[14],inactive
CC(C)=CCCC(C)CCO (configuration not stated),outcome,[1],inactive
same,outcome,[2],inactive
same,outcome,[3],inactive
same,outcome,[4],inactive
same,outcome,[10],inactive
CC(C)CCCCCCCOC(=O)CCCCC(=O)OCCCCCCCC(C)C,outcome,[1],inactive
same,outcome,[2],inactive
same,outcome,[3],inactive
same,outcome,[4],inactive
same,outcome,[15],inactive
CCC(C)(C)C(=O)O[C@H]1C[C@@H](C)C=C2C=C[C@H](C)[C@H](CC[C@@H]3C[C@@H](O)CC(=O)O3)[C@H]21,AC50,[1],25.1 µM (active)
same,AC50,[3],6.31 µM (active)
same,AC50,[4],1.32 µM (active)
Clc1nc(Cl)c(Cl)c(Cl)c1Cl,outcome,[1],inactive
same,AC50,[3],23.3 µM (active)
same,outcome,[4],inactive
C=CC(=C)CCC=C(C)C,outcome,[1],inactive
same,outcome,[3],inactive
same,outcome,[4],inactive
C1=CCCC=CCCC=CCC1,outcome,[1],inactive
same,outcome,[3],inactive
same,outcome,[4],inactive
Fc1ccccc1[C@@H](F)COC1CCC(Nc2ncnc3[nH]ncc23)CC1 (some centres not stated),AC50,[1],13.7 µM (active)
same,AC50,[3],26.8 µM (active)
same,AC50,[4],25.4 µM (active)
